Compound activity deposited in PubChem BioAssay by National Center for Advancing Translational Sciences (NCATS).
SMN2 splice up: qHTS Assay for Enhancers of SMN2 Splice Variant Expression | 2.8% of 210,000 active | HEK293 SMN2-luciferase splicing reporter, luminescence, 30-36 h | Potency, µM (titrated, usually from 46.1 µM), inactives show at the top dose activity change, positive = activation, actives largely listed as activators | AID 1458, 2008; further: % of control where 0% means no effect; nearly all actives have a fitted effect of over 55% in size
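HEK293 cells carry an SMN2 minigene-luciferase reporter in which exon 7 inclusion puts luciferase in frame. Cells were seeded at 2000 cells/well, attached for 10-12 hours, then exposed to compounds for 30-36 hours at 37C before ONE-Glo luminescence.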
FLuc counter: qHTS profiling assay for firefly luciferase inhibitor/activator using purifed enzyme and Km concentrations of substrates (counterscreen for miR-21 project); Luciferin 4-monooxygenase (Photinus pyralis), P08659; purified FLuc, Km substrates, luminescence inhibition; AID 588342, 2011; 6.9% of 360,000 active; Potency, µM (titrated, usually from 57.5 µM), for the others: at the top dose activity change, negative = inhibition, hits mostly inhibitors;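 further: plate controls were vehicle for no effect and reference inhibitor for full effect; nearly all actives have a fitted effect of over 55% in size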
Target sequence (P08659 whole entry, looked up): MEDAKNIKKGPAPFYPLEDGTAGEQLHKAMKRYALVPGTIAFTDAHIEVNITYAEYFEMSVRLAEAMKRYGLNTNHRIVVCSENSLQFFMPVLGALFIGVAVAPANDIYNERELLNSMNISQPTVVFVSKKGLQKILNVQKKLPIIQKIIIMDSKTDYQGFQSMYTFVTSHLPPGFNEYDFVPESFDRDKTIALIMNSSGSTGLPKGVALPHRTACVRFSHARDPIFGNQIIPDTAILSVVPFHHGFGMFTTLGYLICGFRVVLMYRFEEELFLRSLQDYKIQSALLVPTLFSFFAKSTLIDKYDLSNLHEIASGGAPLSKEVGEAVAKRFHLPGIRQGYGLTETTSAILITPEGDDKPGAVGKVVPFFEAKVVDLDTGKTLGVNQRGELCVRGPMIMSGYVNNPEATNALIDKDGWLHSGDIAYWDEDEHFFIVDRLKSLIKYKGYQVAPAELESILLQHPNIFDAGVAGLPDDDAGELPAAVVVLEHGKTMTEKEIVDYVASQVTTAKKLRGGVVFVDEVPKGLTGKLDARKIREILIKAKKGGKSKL
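Purified P. pyralis luciferase, 10 nM final, with Km-level 10 uM D-luciferin and 10 uM ATP in 50 mM Tris acetate pH 7.5, 10 mM Mg acetate, 0.01% Tween-20, 0.05% BSA; 6-point qHTS titration about 60 µM downward; luminescence read.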
NPC1 prom act: qHTS Assay for NPC1 Promoter Activators | Huh7 NPC1 promoter luciferase reporter, 24 h | Potency, µM (titrated, usually from 9.22 µM), for inactives: top-dose activation, most hits filed as activators | 2.4% of 320,000 active | AID 485313, 2010; further: % of control where 0% means no effect; nearly all actives have a fitted effect of over 60% in size
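Stable NPC1-promoter luciferase Huh7 line; cpd (DMSO) 24 h, 37 °C, 5% CO2; Amplite luciferase reagent 10 min RT; luminescence readout. qHTS format.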
p53 reactivator: qHTS assay for re-activators of p53 using a Luc reporter; H1299 p53-A138V BP100-luciferase reporter, luminescence, 24 h; Potency, µM (titrated, usually from 92.2 µM), for the others: at the highest dose activity change, positive = activation, usual class: activators; 0.063% of 320,000 active; further: % of control where 0% means no effect; nearly all actives have a fitted effect of over 45% in size
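p53-null H1299 cells stably carrying temperature-sensitive p53-A138V and a BP100-luciferase reporter were pinned with compounds (4-point, 1:5 series) and held 24 hrs at 37 deg C. Luminescence was read 10 min after detection reagent.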
ELG1 genotox: qHTS screen for small molecules that induce genotoxicity in human embryonic kidney (HEK293T) cells expressing luciferase-tagged ELG1; HEK293T ELG1-luciferase reporter, luminescence, 16 h; Potency, µM (doses to about 46 µM), for inactives: top-dose activity change, positive = activation, actives largely listed as activators; AID 504466, 2011; 1.3% of 330,000 active; further: % of control where 0% means no effect; nearly all actives have a fitted effect of over 60% in size
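Step 1: seed 2,000 HEK293T ELG1-luciferase cells per well. Step 2: add compound or DMSO, incubate 16 hr at 37 °C. Step 3: ONE-Glo, 30 min at room temperature, read luminescence.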
Rab9 prom act: qHTS Assay for Rab9 Promoter Activators. Huh7 Rab9 promoter-luciferase reporter, luminescence, 24 h. Potency, µM (titrated, usually from 9.22 µM), without a hit: top-dose activation, negative = inhibition, most hits filed as activators. 2.8% of 320,000 active; further: % of control where 0% means no effect; nearly all actives have a fitted effect of over 60% in size
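Cell-based reporter: Huh7 stable for Rab9 promoter-driven luciferase, plated in reduced-serum medium with 10% FBS at 1500 cells/well, compound-treated 24 h at 37 °C, luminescence read after 10 min reagent.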
* marks the source's active call; other numbers are inactive results; ? = inconclusive; / = no result shown; [ ] = dose if it differs, or a comment. Only some compounds are listed: those with a hit (about 7.4% of all), similar ones and a draw of the others. The call rests on the fitted dose curve; in most records, active means well fitted curve in the direction sought with a large enough effect; inconclusive means small, poorly fitted or top-dose-only effect, or another doubt; inactive means no such curve, though single readings can be large; an effect the other way counts as inactive or inconclusive. Potency means the concentration at half of the fitted maximal effect.

SMILES	SMN2 splice up	FLuc counter	NPC1 prom act	p53 reactivator	ELG1 genotox	Rab9 prom act
CCOC(=O)C1=NN(c2ccc(Cl)cc2)C(=O)C1	/	9.5µM*	?	?	?	?
CCn1c(=O)c2c(nc(SCC(=O)N3CCC(C)CC3)n2C)n(C)c1=O	/	0%	-4%	14%	-6%	5%
O=C(c1cnn(-c2ccccc2)c1)c1ccc2ccccc2c1O	13µM*	7.6µM*	?	?	?	?
N#Cc1cccc(NC(=O)N2CC3(CCN(C(=O)c4cc(C(F)(F)F)cc(C(F)(F)F)c4)CC3)C2)c1	-12%	/	/	/	/	/
COc1ccc(-c2nc3c(c4c2C[C@H](c2ccccc2)OC4)CN(S(=O)(=O)c2ccc(C)cc2)CC3)c(C)c1	-4%[9.22 µM]	/	/	/	/	/
O=C(Nc1ccc(Cl)c(Cl)c1)Nc1ccccc1O	/	6µM*	4µM*	?	?	4µM*
N#Cc1cccc(NC(=O)N2CCCC3(CCN(S(=O)(=O)c4ccccc4)CC3)C2)c1	-25%	/	/	/	/	/
CC1CCN(CC(=O)N(C)c2c(N)n(Cc3ccccc3)c(=O)[nH]c2=O)CC1	/	2%	-7%	-2%	1%	-2%
CN1C(C(=O)c2ccccc2)=C(OC(=O)c2ccc(Br)cc2)c2ccccc2S1(=O)=O	-30%	7%	/	/	/	/
O=S(=O)(N/N=C/c1ccc2c(c1)OCCO2)c1ccccc1	-6%	?	8%	9%	0%	4%
O=C(NCCc1cccc(Cl)c1)c1ccc2c(c1)OCO2	/	1.5µM*	0.32µM*	/	2.6µM*	0.45µM*
CN(/N=C/c1ccc(N(C)C)cc1)C1=NS(=O)(=O)c2ccccc21	/	1%	-28%	-7%	-1%	-7%
Fc1cccc(F)c1/C=N/Nc1ccccn1	?	?	26%	22%	13%	?
COc1ccccc1N1CCN(/N=C/c2cccc(Cl)c2)CC1	/	12µM*	3.2µM*	/	16µM*	2.2µM*
Cc1ccc(Sc2ccc(N3CCCC(C(=O)Nc4ccc(F)c(Cl)c4)C3)nn2)cc1 (centres undefined)	3%	-5%	/	/	/	/
CC(OC(=O)c1c2c(nc3ccccc13)/C(=C\c1ccc3c(c1)OCO3)CCC2)C(=O)Nc1ccc(S(N)(=O)=O)cc1 (centres undefined)	-14%	?	-15%	11%	-1%	0%
O=C(N/N=C/c1ccc2c(c1)OCO2)c1cccs1	13µM*	3.4µM*	1.3µM*	?	7.3µM*	1.3µM*
Cc1ccc(NC(=S)NC2CCCC2)cc1C	?	?	10%	?	6%	?
CN1/C(=C\C=N\O)C(C)(C)c2ccccc21	-2%	0%	8%	-2%	2%	-1%
O=C1OC(c2ccccc2)=N/C1=C\N1CCCCC1	?	9.5µM*	2.8µM*	20%	?	3.5µM*
COc1cccc(C(=O)/C=C2\Sc3ccccc3N2C)c1	6.3µM*	1.1µM*	0.71µM*	0%	1.5µM*	0.89µM*
COC(=O)C1CCN(C(=O)/C=C/c2ccccc2)CC1	14µM*	?	1.4µM*	?	14%	1µM*
Cc1cn([C@@H]2C[C@H](N=[N+]=N)[C@H](CO)O2)c(=O)[nH]c1=O	4%[20.6 µM]	/	/	/	/	/
N/C(=N\OC(=O)CCCOc1ccc(Cl)cc1Cl)c1ccncc1	7%	?	-5%	10%	0%	-5%
O=C(Nc1cccc(Cl)c1)c1ccccc1	/	13µM*	?	15%	16µM*	?
SMILES	SMN2 splice up	FLuc counter	NPC1 prom act	p53 reactivator	ELG1 genotox	Rab9 prom act
NC(=O)c1ccccc1NC(=O)/C=C/c1c(Cl)cccc1Cl	46%	19µM*	?	22%	12%	3.2µM*
O=S(=O)(c1cccc(-c2n[nH]c(=S)n2-c2ccc(OC(F)(F)F)cc2)c1)N1CCOCC1	/	/	/	-11%	-1%	/
O=C(Nc1ccc(F)cc1Cl)c1ccc2c(=O)n3c(nc2c1)CCC3	/	-37%	3.2µM*	?	17%	3.5µM*
CC(=O)N1CCc2c(sc3c2c(=O)n(-c2ccc(C)cc2)c(=O)n3Cc2c(F)cccc2Cl)C1	-2%	-7%	/	/	/	/
COc1cc2c(cc1OC)-c1cc(Nc3ccc4c(c3)OCCO4)nc(=O)n1CC2	0%	15µM*	-1%	-9%	?	-10%
O=C1c2ccccc2C(=O)N1CCSC(=S)N1CCOCC1	?	12µM*	?	?	?	?
CCCCCc1nnc(NC(=O)C2COc3ccccc3O2)s1 (centres undefined)	-2%	?	21%	5%	?	29%
O=C(Nc1ccccc1Cc1ccccc1)c1ccncc1	/	?	-5%	-4%	0%	0%
CC(C)Oc1cccc(C2CC(=O)Nc3cc4c(cc32)OCO4)c1 (centres undefined)	-46%	-1%	/	/	/	/
CCc1ccc(NC(=O)CN2CCc3ccccc3C2)cc1	-16%	24µM*	6%	10%	?	12%
COc1ccc(CN2CCC(n3nccc3NC(=O)c3ccc4c(c3)OCO4)CC2)cc1C	/	-5%	0%	17%	0%	3%
C/C(=N\Nc1nc(C)cc(-c2ccccc2)n1)c1ccccc1	/	2.7µM*	20%	-6%	-4%	-6%
C=CCOc1c(CNc2cccc(C(=O)O)c2)cccc1OC	?	15µM*	?	5%	?	?
COc1ccccc1OCCNC(=O)c1ccc(Br)cc1	/	24µM*	?	16%	?	0%[1.84 µM]
Cc1ccc2c(c1)sc(C)[n+]2CCCS(=O)(=O)[O-]	-29%	-2%	5%	0%	1%	0%
O=C(Nc1ccc2c(c1)OCO2)c1ccc(Cl)s1	7.1µM*	4.3µM*	2.2µM*	?	2.6µM*	2µM*
CCOC(=O)c1nn(-c2sc(C(=O)OC)c(C)c2C(=O)OC)cc1O	?	-2%	0%	?	5%	-2%
O=C(CCC1N=C2c3ccccc3N=C(SCc3ccccc3Cl)N2C1=O)NCCc1ccccc1 (centres undefined)	/	-1%	/	/	/	/
O=C(Nc1ccc2c(c1)CCC2)Nc1ccc(F)cc1F	/	?	1.3µM*	?	?	0.79µM*
Cc1ccc(-n2ncc3c(SCC(=O)NNC(=O)C(C)C)ncnc32)cc1	/	7.6µM*	24%	6%	8%	13%[1.84 µM]
